HT1080 IDH1KD tx – kills HT-1080 cells with IDH1 knockdown; Potency, µM (highest dose often 46.1 µM), without a hit: at the highest dose activity, negative = toxicity, most hits filed as cytotoxic; 360,000 tested, 2% active; HT-1080 IDH1 knockdown viability, ATP luminescence, 48 h;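 also: potency is read from the fitted curve at half-maximal effect; 0% = DMSO wells and -100% = cell-free medium wells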
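CellTiter-Glo luminescence after 48 h compound exposure at 37 degrees C of IDH1-knockdown HT-1080 cells in 5% FBS RPMI. %Activity scaled between DMSO wells and cell-free media wells, with curves fitted and assigned curve classes.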
DT40 TDP1 CPT – growth inhibition of DT40 Tdp1-/-;hTDP1 cells with camptothecin (screen for TDP1 inhibitors); chicken DT40 Tdp1-/-;hTDP1 cells + 20 nM CPT, ATP luminescence, 48 h; Potency, µM (doses to about 46.2 µM), for inactives: at the highest dose activity change, negative = growth inhibition, usual class: inhibitors; AID 686979; 420,000 tested, 12% active; also: potency is read from the fitted curve at half-maximal effect; nearly all actives have a fitted effect of over 55% in size
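Chicken DT40 Tdp1-/- cells complemented with human TDP1, 400 cells/well, exposed to compounds plus 20 nM camptothecin for at least 48 h at 37 C; viability read as ATP content by CellTiter-Glo luminescence.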
TDP1 cell noCPT – qHTS for Inhibitors of human tyrosyl-DNA phosphodiesterase 1 (TDP1): qHTS in cells in absence of CPT. DT40 Tdp1-/- hTDP1 cells, no CPT, ATP luminescence, 48 h. Potency, µM (top dose mostly 46.2 µM), for the others: at the highest dose activity change, negative = growth inhibition, usual class: inhibitors. 420,000 tested, 15% active; also: potency is read from the fitted curve at half-maximal effect; nearly all actives have a fitted effect of over 55% in size
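No-CPT arm: Tdp1-/-;hTDP1 DT40 cells (400/well) plus compounds, incubated ≥48 hr at 37 °C. Readout CellTiter-Glo luminescence.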
12-LOX inh – ALOX12 (human) lipoxygenase inhibition | Potency, µM (series often up to 108 µM), for the others: top-dose activity change, negative = inhibition, hits mostly inhibitors | purified 12hLO, xylenol orange hydroperoxide absorbance | AID 1671190 | 580,000 tested, 1.1% active | P18054; also: potency is read from the fitted curve at half-maximal effect
Target sequence (P18054 whole entry, looked up): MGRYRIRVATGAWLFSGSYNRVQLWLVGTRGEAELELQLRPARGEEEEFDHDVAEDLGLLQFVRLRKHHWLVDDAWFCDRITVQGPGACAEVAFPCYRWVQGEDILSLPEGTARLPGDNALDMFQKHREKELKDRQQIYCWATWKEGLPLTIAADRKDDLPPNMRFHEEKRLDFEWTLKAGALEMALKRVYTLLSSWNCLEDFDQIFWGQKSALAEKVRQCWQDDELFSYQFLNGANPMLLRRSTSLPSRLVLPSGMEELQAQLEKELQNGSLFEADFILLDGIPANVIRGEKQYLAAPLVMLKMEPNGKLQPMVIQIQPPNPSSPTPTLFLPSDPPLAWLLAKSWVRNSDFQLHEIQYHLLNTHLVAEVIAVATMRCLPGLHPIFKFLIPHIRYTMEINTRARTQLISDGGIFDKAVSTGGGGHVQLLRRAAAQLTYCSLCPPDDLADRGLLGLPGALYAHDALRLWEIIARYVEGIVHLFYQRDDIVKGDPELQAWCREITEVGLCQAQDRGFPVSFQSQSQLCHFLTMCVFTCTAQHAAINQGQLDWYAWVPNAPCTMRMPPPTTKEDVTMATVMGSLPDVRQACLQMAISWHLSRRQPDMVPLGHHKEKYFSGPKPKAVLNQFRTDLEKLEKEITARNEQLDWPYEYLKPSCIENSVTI
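Purified human 12hLO (150 nM final) in 25 mM Hepes, 0.01% Triton X-100, pH 7.0 was preincubated 15 min at room temperature with compound. Then 40 uM arachidonic acid was added, 30 min. Hydroperoxide was read by Fe-XO absorbance ratio 573/405 nm.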
IL1B secr inh – inflammasome signaling inhibition, IL-1 beta readout; activity change, % at 57.5 µM; 360,000 tested, 4.7% active; THP-1 LPS/ATP IL-1B secretion, AlphaLISA, 16 h; stronger effect = lower value; in the data active = activity change below about -50%; inconclusive = mostly about -30% to -49%
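THP-1 cells pretreated 1 hr with compounds (up to 57.5 uM final), then stimulated with LPS (250 ng/mL final) plus ATP (1.25 mM final); secreted IL-1B measured by AlphaLISA after 16 hr, decreased signal indicating inhibition.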
HT1080NT lethal – kills 2HG-producing HT-1080-NT fibrosarcoma cells. 360,000 tested, 1.6% active. Potency, µM (titrated, usually from 46.1 µM), without a hit: top-dose activity, negative = less viability, hits mostly cytotoxic. HT-1080-NT fibrosarcoma viability, CellTiter-Glo ATP luminescence, 48 h. AID 686970;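 also: NT is the 2HG producing partner of a matched IDH1 knockdown line; potency is read from the fitted curve at half-maximal effect; 0% = DMSO-treated cells and -100% = media-only wells without cells; nearly all actives have a fitted effect of over 55% in size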
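Read-out is CellTiter-Glo luminescence after 10 minutes at room temperature, following 48 hours' compound treatment of HT-1080-NT cells (750 cells/well, RPMI, 5% FBS, 37 degrees C).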
The depositor's hits bear a star; i = inactive; ? = inconclusive; . = no result shown; [ ] = another dose, or the depositor's remark. This excerpt belongs to a sample that is enriched for hits. Unless noted, calls follow the shape of the dose curve; as a rule, active = well fitted curve in the direction sought with a large enough effect; inconclusive = small, poorly fitted or top-dose-only effect, or another doubt; inactive = no such curve, though single readings can be large; an effect the other way counts as inactive or inconclusive. Unless noted, % is scaled to controls: 0 for no effect and ±100 for the full control effect.

SMILES	HT1080 IDH1KD tx	DT40 TDP1 CPT	TDP1 cell noCPT	12-LOX inh	IL1B secr inh	HT1080NT lethal
COc1ccc(N2CC(C(=O)Nc3ccccc3-c3nc(-c4ccc(C)cc4)no3)CC2=O)cc1 (stereo not drawn)	.	-3%	-7%	-15%	.	.
CCn1c(=O)cc(OCC(=O)N2CCN(c3cccc(C(F)(F)F)c3)CC2)c2ccccc21	-13%	16µM*	23µM*	0%	6	-6%
c1ccc(Nc2nc(NC3CCCC3)nc3c2cnn3-c2ccccc2)cc1	.	.	.	9%	.	.
COC(=O)c1ccccc1COc1cccn2c(N(C)CC3CC3)c(C)nc12	?	?	18µM*	1%	-13	?
O=C(c1ccc(F)cc1)N1CCC2(CN[S+](=O)([O-])c3cccnc3O2)C1 (stereo not drawn)	.	.	.	5%[6.33 µM]	.	.
Cc1ccc(CNC(=O)C2CCCN(c3cnn(C)c(=O)c3)C2)cc1 (stereo not drawn)	.	.	.	54%	.	.
CC(=O)Nc1cccc(C(=O)/C=C/c2ccco2)c1	1%	?	?	?	-71*	12%
O=C(Nc1ccccc1)C1=C[C@@H](c2coc3ccccc3c2=O)C[C@@H](OCc2ccc(CO)cc2)O1	-6%	?	15µM*	5%	4	-1%
Cc1nc2ccc(C(=O)OC(C)C(=O)NC(=O)NC3CCCC3)cc2nc1C (stereo not drawn)	.	.	.	-6%	.	.
O=C1NC(=O)/C(=C\c2ccc(N3CCOCC3)o2)N1	14%	24%	14%	20µM*	-16	16%
COc1cc(S(=O)(=O)Nc2ccc(C(C)=O)cc2)ccc1NC(C)=O	.	.	.	-42%	.	.
COC(=O)C1C(=O)c2c([nH]c(C(=O)OC3CCCC3C)c2C)CC1C (stereo not drawn)	0%	16µM*	13µM*	-19%	-26	-5%
COc1ccc(C(=O)/C=C/c2ccccc2F)c(OC(=O)c2ccccc2C)c1	.	.	.	-17%	.	.
COc1cc2ccccc2cc1C(=O)N1CCN(c2nc3c(F)cc(F)cc3s2)CC1	.	21µM*	8.2µM*	-15%	.	.
N=c1c(S(=O)(=O)c2ccccc2)cc2c(=O)n3ccccc3nc2n1Cc1ccco1	-19%	?	21µM*	-22%	-79*	-23%
COc1cc(NC(=O)c2cc(-c3cc(F)ccc3OC(C)C)n[nH]2)cc(OC)c1OC	?	?	16µM*	13%	?	?
O=C(Cn1c(-c2ccccc2)c[n+]2ccsc12)c1ccccc1	-10%	21µM*	?	-7%	46	-8%
COc1ccc(N2C(=O)CN(C3CCCCC3)[C@H]3CS(=O)(=O)C[C@H]32)cc1	.	.	.	10µM*	.	.
O=C(c1ccc(F)cc1F)N1CCC(n2cnnc2C2CC2)CC1	.	.	.	44%	.	.
O=C(N/N=C/c1ccco1)c1cc(C2CC2)nc2ccccc12	.	.	.	-3%	.	.
COc1ccc(NC(=O)Cn2cc(C(=O)c3ccco3)c3ccccc32)cc1	-26%	?	?	7%	8	-10%
CC1(C)OC2CC3C4CC(F)C5=CC(=O)C=CC5(C)C4(F)C(O)CC3(C)C2(C(=O)CO)O1 (stereo not drawn)	35%	-4%	1%	-5%	-50*	?
Cn1c(=O)c2c(ncn2CC(=O)N(CCC#N)Cc2ccco2)n(C)c1=O	.	.	.	-9%	.	.
C#Cc1cccc(Nc2nc(NCc3ccccc3OC)nc3ccsc23)c1	?	9.2µM*	9.2µM*	?	-71*	21µM*
CNC(=O)c1cc(=O)n(CC(=O)Nc2cccc(C#N)c2)c2ccccc12	.	.	.	6%	.	.
SMILES	HT1080 IDH1KD tx	DT40 TDP1 CPT	TDP1 cell noCPT	12-LOX inh	IL1B secr inh	HT1080NT lethal
CC(C)N1CC=C2C(C#N)=C(N)C(C#N)(C#N)C(c3ccccc3)C2C1 (stereo not drawn)	-5%	?	14µM*	0%	0	-15%
CCOC(=O)COc1ccc(S(=O)(=O)Nc2cccc(SC)c2)cc1	?	?	-18%	11%	-9	10µM*
O=C1c2c(-c3ccc(Br)cc3)noc2CCN1Cc1cn(Cc2ccccc2)nn1	?	?	18µM*	4%	-8	?
Cc1cc(C)c(-n2nnnc2SCC(=O)c2cc3ccccc3o2)c(C)c1	0%	-8%	?	384%	-2	18%
CN(C)S(=O)(=O)c1cccc(-c2nn(-c3ccccc3)cc2/C=C(\C#N)c2nc3ccccc3[nH]2)c1	3%	5.2µM*	5.8µM*	-26%	-3	-1%
Cc1ccc(C=Nc2ccc(N(C)C)cc2)o1	?	5.2µM*	2.1µM*	7%	20	-29%
Cc1cc(C)c(C(=O)COC(=O)COc2ccc(Cl)c(C)c2)cc1C	.	.	.	33%	.	.
O=C(CSc1nnc(CNc2ccccc2)o1)N1CCc2ccccc21	-11%	-4%	-14%	0%	6	-3%
CCOc1ccc(NC(=S)Nc2ccc(F)cc2)cc1	-4%	?	?	?	-1	-1%
Cc1ccc(NC(=O)C2CCN(C(=O)c3ncn4c3COC(c3ccc(F)cc3)C4)CC2)c(Cl)c1 (stereo not drawn)	.	.	.	40%	.	.
Cc1ccc(NC(=S)Nc2ccc(F)cc2)cc1C	0%	?	?	?	-58*	-3%
Cc1nc(NC(=O)c2ccco2)sc1C(=O)O	23µM*	6.5µM*	10µM*	-3%	19	23µM*
CCCN1CCC2(CCN([S+](=O)([O-])c3cccs3)CC2)Oc2ccccc21	.	.	.	-3%	.	.
CC(C)N1CCC(CNC(=O)Nc2ccccc2F)C1 (stereo not drawn)	.	.	.	8%	.	.

Screens (PubChem BioAssay)
